Measurements taken from PubChem BioAssay.

Biological target: Alpha-2C adrenergic receptor (Homo sapiens) (UniProt P18825)
Experiment: modulators of alpha2C/GIRK thallium flux, primary screen, cell-based, HEK293 alpha2C/GIRK1/2 (AID 624;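 active = fluorescence slope after compound addition differing from the mean of all screened samples at 99.7% confidence, in either direction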;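 note: slope of fluorescence ratio to pre-addition baseline per second over 15 to 24 s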)
Conditions: thallium flux BTC fluorescence, at 10 µM, actives lie on both sides

Chain of Alpha-2C adrenergic receptor (Homo sapiens) (P18825 whole entry, looked up): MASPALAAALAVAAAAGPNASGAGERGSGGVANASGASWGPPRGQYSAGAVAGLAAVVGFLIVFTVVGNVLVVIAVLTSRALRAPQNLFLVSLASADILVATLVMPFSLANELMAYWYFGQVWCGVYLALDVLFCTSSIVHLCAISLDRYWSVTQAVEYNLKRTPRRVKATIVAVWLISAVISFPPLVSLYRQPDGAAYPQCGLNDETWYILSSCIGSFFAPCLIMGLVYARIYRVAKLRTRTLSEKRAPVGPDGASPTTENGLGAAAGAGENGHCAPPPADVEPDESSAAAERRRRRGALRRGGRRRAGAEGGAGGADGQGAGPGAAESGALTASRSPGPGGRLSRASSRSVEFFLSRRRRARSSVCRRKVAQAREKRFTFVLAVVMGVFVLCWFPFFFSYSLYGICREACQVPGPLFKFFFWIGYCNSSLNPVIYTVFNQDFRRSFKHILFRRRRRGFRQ

slope, inactive:
COc1ccc(CC(=O)OCn2nnc3ccccc3c2=O)cc1 0.00601
CCCNC(=O)Nc1ccccc1C(=O)Nc1ccc(OC)cc1 0.00585
CCSc1nnc(N2C(=O)CC(c3ccsc3)C3=C2CC(C)(C)CC3=O)s1 (stereo not given) 0.00599
COc1ccccc1-n1c(SCC(=O)Nc2ccc3c(c2)OCO3)nc2c(c1=O)SCC2 0.00487
COc1ccc(S(=O)(=O)Cc2ccc(C(=O)N3CCOCC3)o2)cc1 0.0067
Cc1ccc(S(=O)(=O)NCCSc2nnnn2-c2ccc(C(N)=O)cc2)cc1 0.00721
O=C(c1cccc(C(=O)N2CCN(c3ccc(F)cc3)CC2)c1)N1CCN(c2ccc(F)cc2)CC1 0.006
CCOCCCNC(=O)c1cc2sc(Cl)cc2n1CC 0.00603
CCOc1ccc(NC(=O)CN2CCN(CC(=O)c3ccc(OCC)cc3)CC2)cc1 0.00276
CC1CCCC(N2CCN(C(=O)c3ccc(F)cc3)CC2)C1 (stereo not given) 0.00721

Test system: not listed separately
Experiment: inhibitors of Sendai virus-induced IRF3 signaling, primary screen, TLR/RLR signaling modifier project, cell-based, Sendai virus stimulus, luciferase, 10K MLSCN set (AID 602276);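 note: firefly luciferase from ISG56 promoter only with Renilla not read in this screen; 0% = Sendai virus plus DMSO and 100% = medium plus DMSO without virus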
Conditions: HEK293 RL24 IRF3 luciferase reporter, at 10 µM, hits give high values

inhibition, inactive:
COc1ccc(C)cc1NC(=O)CN1CCN(S(=O)(=O)c2ccc(Cl)cc2)CC1 5.97%
COc1cccc(C(=O)Nc2c(C(N)=O)oc3ccccc23)c1 10.6%
O=C(CC(Cc1ccccc1)C(=O)O)NCCc1ccc2c(c1)OCO2 (stereo not given) -2.67%
CC(=O)c1cccc(NC(=O)CCNS(=O)(=O)c2cccc3nsnc23)c1 11.2%
COc1ccc(-n2c(=O)cc(N3CCN(Cc4ccccc4)CC3)[nH]c2=O)cc1 12.1%
Cc1cc(N2C(=O)C(O)=C(C(=O)c3ccc(C)o3)C2c2cccs2)no1 (stereo not given) -1.8%
COC(=O)C1=C(C)NC(C)=C(C(=O)OC)C1C(=O)OC1CCCCC1=O (stereo not given) 1.65%
O=C(Cc1cccs1)Nc1ccccc1NC(=O)Cc1cccs1 9.79%
CCOC(=O)c1cc2c(=O)n3ccccc3nc2n(CCCOC)c1=NC(=O)C(C)(C)C 7.96%
CCOC(=O)c1cc(-c2ccco2)nc2c1c(C)nn2CCC#N -22.4%
Cc1cc(C)c(C#N)c(SCC(=O)Nc2ccc(S(=O)(=O)Nc3onc(C)c3C)cc2)n1 9.61%
O=c1c2nnn(Cc3ccc(Cl)cc3)c2ncn1Cc1ccc(F)cc1 13.6%
Cc1ccc2c(c1)CCCN2C(=O)C1CCCO1 (stereo not given) 10.7%
CC1(C)NC(=O)N(CC(O)COc2ccc(-c3ccccc3)cc2)C1=O (stereo not given) -15.6%
CS(=O)(=O)NCc1nnc(SCC(=O)NC2CCCCC2)n1-c1ccc(F)cc1 16.2%
O=C(NCC1CCCO1)c1cccc(N2C(=O)C3C4C=CC(C4)C3C2=O)c1 (stereo not given) 8.37%
CC(=O)Nc1cccc(NC(=O)C2CCCN2C(=O)Nc2ccc(C)cc2)c1 (stereo not given) -9.54%
COc1cccc(CN=CC2=C(O)CC(C)(C)CC2=O)c1OC 1.64%
COC(=O)Cn1c(CN2CCOCC2)nc2c1c(=O)n(C)c(=O)n2C 6.17%
O=C(O)c1[nH]c2ccc(Cl)cc2c1CC(=O)N1CCN(C(=O)c2ccco2)CC1 7.71%
CC1CCN(c2oc(-c3cccc4ccccc34)nc2C#N)CC1 -40.5%
Cc1ccc(S(=O)(=O)N2CCN(C(=O)CSC3CCCC3)CC2)c(C)c1 17.2%
CCOC(=O)c1sc2nc(SCC#N)n(CCCN3CCCC3=O)c(=O)c2c1C 4.69%
COc1cc(C(Nc2ccc3c(c2)OCO3)C(=O)NC2CCCCC2)cc(OC)c1OC (stereo not given) 14.6%
Cc1cc2c(cc(C(=O)OCC(=O)NCc3cccs3)n2C(C)C)o1 20.7%
O=C(CSc1nc2ccccc2nc1SCC(=O)N1CCOCC1)N1CCOCC1 9.88%
Cc1onc(-c2ccccc2Cl)c1C(=O)Nc1cnn(Cc2ccccc2)c1 14.3%
CC(NC(=O)c1ccco1)c1ccc2c(c1)OCCO2 (stereo not given) 9.46%
Cc1nc2ccccc2n1CCC(=O)Nc1cccc(F)c1 16.2%
O=C(NC1CCCCCC1)C1CCCN(S(=O)(=O)c2cccs2)C1 (stereo not given) -10.9%
COc1ccc(CC(=O)OCn2nnc3ccccc3c2=O)cc1 12%
CCCNC(=O)Nc1ccccc1C(=O)Nc1ccc(OC)cc1 -1.84%
CCSc1nnc(N2C(=O)CC(c3ccsc3)C3=C2CC(C)(C)CC3=O)s1 (stereo not given) 11.7%
COc1ccccc1-n1c(SCC(=O)Nc2ccc3c(c2)OCO3)nc2c(c1=O)SCC2 -5.47%
COc1ccc(S(=O)(=O)Cc2ccc(C(=O)N3CCOCC3)o2)cc1 8.1%
Cc1ccc(S(=O)(=O)NCCSc2nnnn2-c2ccc(C(N)=O)cc2)cc1 -0.501%
O=C(c1cccc(C(=O)N2CCN(c3ccc(F)cc3)CC2)c1)N1CCN(c2ccc(F)cc2)CC1 -6.05%
CCOCCCNC(=O)c1cc2sc(Cl)cc2n1CC 34.7%
CCOc1ccc(NC(=O)CN2CCN(CC(=O)c3ccc(OCC)cc3)CC2)cc1 10.7%
CC1CCCC(N2CCN(C(=O)c3ccc(F)cc3)CC2)C1 (stereo not given) 2.84%
